We go through 40 molecules from PubChem BioAssay (Tox21).

Molecules are shown by their SMILES. Results filed as inconclusive are left out. Where a call stands in place of a potency, no number is given. Activity calls are given as the source filed them. Calls follow the shape of the full dose curve.

The target of the experiment is D(2) dopamine receptor (Homo sapiens) (UniProt P14416). The experiment is described as follows: Dopamine D2 receptor (DRD2) small molecule agonists, cell-based qHTS assay (AID 1963594). Also: nearly all actives have a fitted effect of over 35% in size. The note with it: HEK293-DRD2 cAMP HTRF, agonist mode, 30 min; series mostly up to 92.4 µM. An excerpt: National Center for Advancing Translational Sciences [NCATS]
Chain of D(2) dopamine receptor (Homo sapiens) (P14416 whole entry, looked up): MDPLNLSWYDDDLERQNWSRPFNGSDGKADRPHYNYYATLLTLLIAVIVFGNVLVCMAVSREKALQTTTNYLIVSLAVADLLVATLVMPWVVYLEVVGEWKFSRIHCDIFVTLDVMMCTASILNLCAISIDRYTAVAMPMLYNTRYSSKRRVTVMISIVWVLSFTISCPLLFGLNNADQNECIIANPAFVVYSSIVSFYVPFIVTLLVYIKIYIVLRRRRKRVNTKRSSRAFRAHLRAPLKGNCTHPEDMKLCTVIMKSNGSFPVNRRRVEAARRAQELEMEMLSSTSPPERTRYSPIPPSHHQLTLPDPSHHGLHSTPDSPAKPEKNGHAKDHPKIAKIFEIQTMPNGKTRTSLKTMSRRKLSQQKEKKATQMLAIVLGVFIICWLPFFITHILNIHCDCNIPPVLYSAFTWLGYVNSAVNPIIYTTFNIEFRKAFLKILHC
Division of Preclinical Innovation [DPI]
U.S. Environmental Protection Agency [EPA]
National Institutes of Environmental Health Sciences [NIEHS]
National Toxicology Program [NTP]
U.S. Food and Drug Administration [FDA]
DRD2 is the D2 subtype of the dopamine receptor, which is coupled to Gi subtype of G protein-coupled receptor. This G protein-coupled receptor inhibits adenylyl cyclase activity. The DRD2-HEK293 cell line stably expressing D2 dopamine receptor can be used for screening agonists and antagonists of interactions between D2 and its ligands. The Hek293-DRD2 cAMP assay is based on HTRF technology. It measures changes of cAMP accumulation in response to Gi coupled GPCR activation or inhibition.
Tox21 Assay Protocol Summary:
DRD2-Hek293 cells were dispensed at 600 cells/3uL/well in 1536-well white plates using a Multidrop Dispenser. After the assay plates were incubated at a 37 C/5% CO2 incubator for 24 h, 1 uL of Ro20-1724 at final concentration of 0.1 mM was transferred to the assay plate by a Flying Reagent Dispenser. Following Ro20-1724 addition, 23 nL of compound dissolved in DMSO, positive controls or DMSO only was added to the assay plates via Wako pintool station. The assay plates were incubated at room temperature for 10 min. Next, 1 uL of NKH477 at 200nM was added into the plates. After the assay plates were incubated at room temperature for an additional 30 min, 2.5 ul/well of cAMP-d2 and 2.5 ul/well of anti-cAMP-cryptate were added respectively into the assay plates using a Flying Reagent Dispenser. The plates were incubated at room temperature for 1 h. The fluorescence intensity in the plates was measured at 340 nm excitation and 665 & 620 nm emission by an Envision plate reader.
Turning to `CCc1cc(C)cc(CC)c1-c1c(OC(=O)C(C)(C)C)n2n(c1=O)CCOCC2`, the Potency result is “inactive”.
`Cc1cc(-c2cc(C)c(N)c(C)c2)cc(C)c1N`: the Potency entry was “inactive”.
Regarding `N#Cc1ccc(O)cc1`, the Potency result is “inactive”.
As for `CC[N+]1(C)CCCC1`, the Potency result is “inactive”.
In the case of `COc1cc(N)c(Cl)cc1C(=O)NC1CN2CCC1CC2` (stereo not given), the Potency entry is “inactive”.
Regarding `CCC[N+](=O)[O-]`, the Potency entry was “inactive”.
The entry for `Cc1ccc2ccccc2c1` is “inactive”; for `Cc1cccc(C)c1NC(=O)CN1CCCC1=O` it is “inactive”; for `Cc1cc(N=Nc2ccccc2C)ccc1N` it is “inactive”.
The entry for `CCN(CC)N=O` is “inactive”.
With `CC1(C)C(C=C(Cl)Cl)C1C(=O)OC(C#N)c1cccc(Oc2ccccc2)c1` (stereo not given), the Potency entry was “inactive”.
As to `O=[N+]([O-])c1cccc2ccccc12`, the Potency entry is “inactive”.
Take `Cc1ccc(-c2nc3ccc(C)cn3c2CC(=O)N(C)C)cc1`: the Potency result was “inactive”.
For the molecule `Cc1cccc(C)c1N`, the Potency entry is “inactive”.
For `NNc1ccccc1` the value was “inactive”; for `O=C1c2ccccc2C(=O)N1SC(Cl)(Cl)Cl`, “inactive”; for `CC1=C2[C@H]3OC(=O)[C@@H](C)[C@@H]3CC[C@@]2(C)C=CC1=O`, “inactive”.
The entry for `O=P(O)(O)CCCl` is “inactive”; for `ClCC1CO1` (stereo not given) it is “inactive”; for `CS(=O)(=O)NC(=O)c1cc(Oc2ccc(C(F)(F)F)cc2Cl)ccc1[N+](=O)[O-]` it is “inactive”.
Take `CCOP(=S)(OCC)Oc1cnc2ccccc2n1`: the Potency result is “inactive”.
Consider `N#CCCCl`, for which the Potency result is “inactive”.
For `O=P1(NCCCl)OCCCN1CCCl` (stereo not given) the value was “inactive”; for `CCOCN(C(=O)CCl)c1c(C)cccc1CC`, “inactive”.
For `CC1OC(C)OC(C)O1` (stereo not given), the Potency result was “inactive”.
In the case of `COC(=O)c1c(C(F)F)nc(C(F)(F)F)c(C2=NCCS2)c1CC(C)C`, the Potency entry was “inactive”.
In the case of `Cc1ccc(Cl)c(O)c1`, the Potency result is “inactive”.
Regarding `C[C@]1(O)CC[C@H]2[C@@H]3CCC4=CC(=O)CC[C@]4(C)[C@@]3(F)[C@@H](O)C[C@@]21C`, the Potency result was “inactive”.
As to `[N-]=[N+]=CC(=O)OC[C@H](N)C(=O)O`, the Potency entry is “inactive”.
The entry for `CCBr` is “inactive”; for `CNC(=S)S` it is “inactive”; for `CC(C#N)CCC#N` (stereo not given) it is “inactive”.
For `ClCCOCCCl` the value was “inactive”.
As to `COP(=S)(OC)Oc1ccc(S(=O)(=O)N(C)C)cc1`, the Potency result is “inactive”.
For `CC(C)COC(=O)c1ccccc1C(=O)OCC(C)C` the value was “inactive”; for `CCOP(=O)(OCC)SCCSCC`, “inactive”.
For the molecule `O=S(=O)(O)O`, the Potency entry is “inactive”.
Regarding `C/C(=N\NC(=O)Nc1cc(F)cc(F)c1)c1ncccc1C(=O)O`, the Potency result was “inactive”.
`CN(CCO)CCO`: the Potency entry was “inactive”.
The entry for `CCOC(=O)CC(SP(=O)(OC)OC)C(=O)OCC` (stereo not given) is “inactive”.
